Source: PubChem BioAssay AID602233 (National Center for Advancing Translational Sciences (NCATS), 2012)
About 170 (0.045%) of roughly 380,000 compounds were called active. Calls come from the whole dose curve; as a rule, active = well fitted inhibition curve with a large enough effect; inconclusive = small, poorly fitted or top-dose-only effect; inactive = no such curve, though single readings can be large or run the other way. For the sample, actives were picked, then their nearest neighbours and some compounds at random.

target: Phosphoglycerate kinase, glycosomal (Trypanosoma brucei brucei) (UniProt P07378); test: qHTS Assay to Find Inhibitors of Phosphoglycerate Kinase; conditions: PGK/GAPDH coupled, Kinase-Glo luminescence, 60 min; series mostly up to 57.5 µM; activity change, negative = inhibition: at the top concentration; note: nearly all actives have a fitted effect of over 60% in size
Sequence (P07378 whole entry, looked up): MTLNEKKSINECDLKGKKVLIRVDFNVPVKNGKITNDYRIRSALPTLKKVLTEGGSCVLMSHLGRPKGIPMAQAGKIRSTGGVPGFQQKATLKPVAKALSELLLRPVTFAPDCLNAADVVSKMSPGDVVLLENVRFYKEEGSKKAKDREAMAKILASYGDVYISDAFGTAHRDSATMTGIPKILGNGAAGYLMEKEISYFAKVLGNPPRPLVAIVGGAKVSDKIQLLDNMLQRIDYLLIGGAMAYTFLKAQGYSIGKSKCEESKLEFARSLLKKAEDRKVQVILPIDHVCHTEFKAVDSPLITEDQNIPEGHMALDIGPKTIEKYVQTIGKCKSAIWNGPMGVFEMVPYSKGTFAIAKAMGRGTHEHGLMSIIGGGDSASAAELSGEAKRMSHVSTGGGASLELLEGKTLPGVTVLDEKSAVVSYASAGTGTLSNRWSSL
From the text: Several species of the Trypanosomatidae family of parasitic protozoans cause a spectrum of diseases throughout the tropical and subtropical world. Sleeping sickness, caused by two subspecies of Trypanosoma brucei, is endemic to areas of sub-Saharan Africa, while Chagas disease, a manifestation of Trypanosoma cruzi infection, is prevalent throughout Central and South America. In addition, many species of Leishmania are responsible for a range of cutaneous and visceral diseases, causing ulcers, destructive lesions and kalaazar, a lethal infection of the viscera. Collectively, these organisms infect 30 million people worldwide (~500 million live in endemic areas), and account for ~130,000 deaths annually. Given their debilitating and prevalent nature, trypanosomatid parasites impose a heavy medical, economic and social burden on entire populations, primarily in the developing world. The problem is further exacerbated by the fact that existing treatments have progressed little in the past 50 years, and current drugs show high toxicity and poor efficacy. […] Blood-stream stages of T. brucei are entirely dependent on glycolysis as a source of ATP, and the tricarboxylic acid cycle and oxidative phosphorylation are both repressed. Glycolysis in axenically cultured T. cruzi, representing the intracellular pathogenic stage, is also essential for these parasites. […] Previous studies have shown that the glycolytic enzyme, phosphoglycerate kinase (PGK), is a viable target for drugs to kill these parasites. […] NIH Molecular Libraries Probe Production Network [MLPCN] NIH Chemical Genomics Center [NCGC] MLPCN Grant: R03 MH093212 PI Name: Malcolm Walkinshaw, University of Edinburgh
3ul of substrate/PGK buffer (columns 1,2,5-48) are dispensed into Greiner white solid bottom 1536-well assay plates; columns 3-4 receive only TEA buffer as 0x PGK controls. Compounds are then transferred via Kalypsys pin tool equipped with 1536-pin array (10nl slotted pins, V&P Scientific, San Diego, CA). Following addition of compound, 1ul of GAPDH (100nM final concentration, all columns) is added to initiate the reaction (this upstream coupling enzyme is necessary for in-well production of PGK substrate, 1,3-bisphosphoglycerate (1,3-BPG), which is unstable and not commercially available). The plates are then incubated at room temperature for 60 minutes. Kinase-Glo Plus reagent is added (2ul) and plates incubated for 10 minutes, before being transferred to a ViewLux high-throughput CCD imager (PerkinElmer) wherein single end-point measurements of luminescence are acquired using a clear filter. All reagents are diluted in an assay buffer consisting of 100mM TEA (pH 7.6), 5mM MgCl2 and 0.01% Tween-20.
% is set by controls: 0 for no effect and ±100 for the full control effect.

Activity change, negative = inhibition, inactive:
COc1cc(CNC(=O)c2cc3n(n2)CCCN(Cc2cccc(F)c2)C3=O)cc(OC)c1OC -5.91%
COc1cc(C(=O)NCC(c2ccc(Cl)cc2)N2CCOCC2)cc(OC)c1OC (configuration not stated) 1.64%
Cc1cccc(C(=O)NCCc2nc3ccccc3n2Cc2ccccc2Cl)c1 2.99%
CCc1ccc(CNC(=O)c2cc3cc4ccc(OC)cc4nc3o2)cc1 -5.03%
CCc1ccc(NC(=O)N2CCN(C(=O)c3nsc4ccccc34)CC2)cc1 6.83%
C/C=C(\C)C(=O)N1CC2(CC(c3cccc(NC(=O)CCCCC)c3)=NO2)C[C@@H]1C(N)=O (some centres not stated) -20.1%
COc1ccc(OC)c(NC(=O)C2CCN(S(=O)(=O)c3ccc(C)cc3)CC2)c1 -0.994%
COc1cccc(NC(=O)N(Cc2cn(C)c3ccccc23)C2CCCCCC2)c1 1.22%
O=C(Cn1c(-c2cccs2)cc2ccccc21)NCCc1ccc(Cl)cc1 -6.23%
CCOc1ccc(OCC)c(NC(=O)CN(c2ccc(C)cc2)S(=O)(=O)c2c(C)n[nH]c2C)c1 -0.327%
CCCCOc1ccc(NC(=O)c2cc3c(n(-c4ccc(Cl)cc4)c2=O)CCCC3=O)cc1 -0.531%
CCc1cccc(NC(=O)CSc2nccn2C)c1 0.152%
COc1cc(NS(=O)(=O)c2ccc3c(c2)OCC(C(=O)N2CCCC2)O3)cc(OC)c1 (configuration not stated) -5.79%
O=C(CCn1c(=O)c2ccccc2n(Cc2ccc(Cl)cc2)c1=O)NCc1ccc2c(c1)OCO2 2.73%
COc1ccccc1CNC(=O)c1ccccc1NC(=O)c1nsc2ccccc12 -6.03%
Cc1cccc(NC(=O)CSc2ncc(-c3ccccc3)[nH]2)c1C 5.88%
CSc1ccc(CCNC(=O)c2cc(C)nc3c2c(C)nn3-c2cccc(F)c2)cc1 -6.82%
CCOC(=O)C1CCCN(S(=O)(=O)c2cc(-c3cc(C)no3)ccc2OC)C1 (configuration not stated) -9.52%
O=C(CC1N=C2c3ccccc3N=C(SCc3cccc(Cl)c3)N2C1=O)NCc1ccc2c(c1)OCO2 (configuration not stated) 1.41%
COc1cc(Nc2nc(-c3ccc(OC)c(OC)c3)nc3ccccc23)cc(OC)c1 -16%
CCCNC(=O)c1ccc2c(c1)ncn2-c1ccc(C)cc1C -4%
CCc1nnc(SCC(=O)Nc2cc(OC)ccc2OC)nc1CC 0.423%
CCCCc1nn2c(=O)cc(COC(=O)c3ccc(NC(=O)c4ccccc4C)cc3)nc2s1 -1.81%
O=C(NCc1ccccc1Cl)C1=Cc2cc(Br)ccc2OC1 -7.68%
CCOc1ccccc1NC(=O)c1ccc2c(c1)CCN2S(=O)(=O)c1ccc(C)cc1 -6.13%
CCOc1ccccc1NC(=O)Cn1c(=O)n(Cc2ccco2)c(=O)c2sc3ccccc3c21 -8.83%
COc1cc(C(CC(=O)NCCC(C)C)N2Cc3ccccc3C2=O)cc(OC)c1OC (configuration not stated) -9.14%
CCn1cc2nc(SCc3cccc(F)c3)n(CCc3ccccc3)c(=O)c2n1 -9.15%
Cc1ccc(-c2nnc3c4ccccc4c(C)nn23)cc1NC(=O)c1cccc(Br)c1 7.56%
O=C(OCc1cc(=O)n2nc(C3CC3)sc2n1)c1ccccc1Cl -8.07%
COc1ccc(-c2nc(Cn3c(=O)cc(C)c4c(C)nn(-c5ccccc5)c43)c(C)o2)c(OC)c1 9.43%
Cc1ccc(O)c(NC(=O)CCS(=O)(=O)c2nc(-c3ccc4c(c3)OCO4)cc(C(F)(F)F)n2)c1 -6.86%
Cc1cc(C)c(/C=C/c2onc(C)c2S(=O)(=O)N2CCC(C(=O)Nc3ccc(Cl)cc3C)CC2)c(C)c1 1.64%
O=C1CCCc2cc(S(=O)(=O)N3CCCC(C(=O)NCc4ccccc4)C3)ccc2N1 (configuration not stated) 6.57%
COc1cccc(NC(=O)CN2C(=O)c3ccccc3Sc3ncccc32)c1 -0.909%
COc1ccccc1C1C(C(=O)N2CCCCC2)=C(C)Nc2nc3ccccc3n21 (configuration not stated) -1.37%
Cc1ccc(Nc2ccc3cc(S(=O)(=O)N4CCCCC4)ccc3n2)cc1F -1.23%
CC(C)(C)OC(=O)N1CCC(c2c(C(=O)Nc3ccc4c(c3)OCO4)cnn2-c2ccccc2)CC1 -5.35%
CCC(=O)Nc1c(C(=O)N2CCN(c3ccc(F)cc3)CC2)oc2ccccc12 3.16%
COc1ccccc1CNC(=O)CCCn1c(=O)c2ccccc2n(CC(=O)Nc2ccc(C)cc2Cl)c1=O -9.25%
Cc1oc2ccc(O)c(CN3CCC(C)CC3)c2c1C(=O)Nc1ccccc1 6.18%
COc1ccccc1CNC(=O)NCc1noc2ccc(C)cc12 -1.14%
CCc1ccccc1NC(=O)c1cnn(-c2ccc(F)cc2)c1C1CCNCC1 -3.07%
COc1ccc(-c2cn3c(C)c(C(=O)Nc4cc(C)cc(C)c4)sc3n2)cc1 -0.686%
CCOc1ccc(NC(=O)c2c(NC(=O)Cc3ccccc3)sc3c2CCCCC3)cc1 5.92%
CCN(Cc1ccccc1)C(=O)c1cn(-c2cccc(OC)c2)c(=O)c2ccccc12 4.13%
Cc1cccc(N2CCN(c3c(CN4CCCC4)c(=O)oc4ccccc34)CC2)c1C 1.96%
COc1ccc(OC)c(-c2nc(C(N)=O)c3c(n2)n(-c2ccc4c(c2)OCO4)c(=O)n3C)c1 -7.35%
O=C(NCc1cccnc1)C(=O)NCC(c1cccnc1)N1CCN(c2ccccc2)CC1 (configuration not stated) -9.1%
CCOc1ccc(CNC(=O)CCc2c(C)nn(-c3ccc(N4CCCCC4)nn3)c2C)cc1 -4.7%
COc1cccc(N2CCN(S(=O)(=O)c3cc(Br)cc4c3N(C(=O)C3CC3)CC4)CC2)c1 -3.4%
COc1ccc(-c2c(C)nn3c(N4CCC(C(=O)NCCC(C)C)CC4)cc(C)nc23)cc1OC 0.974%
CCOc1cccc(NC(=O)CSc2ncc(-c3ccc(Cl)cc3)[nH]2)c1 3.11%
COc1ccccc1CNC(=O)c1ccc(NC(=O)N2CC(C)Sc3ccccc32)cc1 (configuration not stated) 3.38%
COc1cccc(OCCn2c(-c3ccc(Br)cc3)nc3ccccc3c2=O)c1 4.47%
CC(=O)c1ccc(NC(c2ccc(F)cc2)c2nnc(-c3ccccc3)o2)cc1 (configuration not stated) -9.83%
Cc1ccc(NC(=O)c2oc3ccccc3c2NC(=O)Cc2cccs2)cc1 -7.26%
O=C(Nc1nnc(C2CC(=O)N(c3ccc(Cl)cc3)C2)s1)c1ccco1 (configuration not stated) -4.59%
COc1ccc(Cn2ccc3nc(C)c(C(=O)Nc4ccc(C)c(F)c4)cc3c2=O)cc1 -7.62%
COc1ccc(-c2nc3nc(C)cc(C)n3c2Nc2c(C)cccc2C)cc1 -1.29%
COc1ccc(-c2noc(CSc3nnc(-c4ccccc4)n3-c3ccc(F)cc3)n2)c(OC)c1 -0.281%
CCc1cnc2c(c1SCC(=O)N1CCC(C)CC1)c(=O)n(C)c(=O)n2C -7.57%
CCC1CN(S(=O)(=O)c2cc(-c3cc(C)no3)ccc2C)c2cc(C)ccc2O1 (configuration not stated) -0.193%
Cc1ccc(CN2C(=O)SC(Nc3ccccc3)C2=O)cc1 (configuration not stated) -1.1%
O=C(Cn1c(=O)n(Cc2ccccc2)c(=O)c2sc3ccccc3c21)Nc1ccccc1F -5.67%
Cc1c(C(=O)N(C)C)sc2c1c(=O)n(-c1ccc(F)cc1)c(=O)n2CC(=O)N(C)c1ccccc1 8.29%
CC(=O)Nc1cc(C(=O)NCc2ccc(F)cc2Cl)ccc1Sc1ccc(Cl)cc1 8.65%
CCOC(=O)C(Cc1ccccc1)NC(=O)CCc1c(C)nc2c(c(C)nn2-c2ccc(C)c(C)c2)c1C (configuration not stated) -8%
CCOc1ccc(N(C)S(=O)(=O)c2cc(-c3cnc(C)o3)ccc2OC)cc1 2.21%
O=C(NCc1ccc2c(c1)CCN2C(=O)c1ccccc1)c1ccccc1 -1.54%
O=C(Nc1ccc(F)cc1F)c1cnn(-c2ccc(F)cc2)c1-n1cccc1 -3.35%
CCCN(CCC)C(=O)C(Cc1ccccc1)NS(=O)(=O)c1ccc2c(c1)c(=O)n(C)c(=O)n2C (configuration not stated) -0.144%
Cc1ccc(Cl)cc1NC(=O)CCS(=O)(=O)c1ccc(Br)s1 -2.54%
CCCN1CN=C(NS(=O)(=O)c2ccc(NC(C)=O)cc2)NC1 -8.9%
COC(=O)c1c(NC(=O)CCCOc2ccccc2)sc2c1CCC(C)C2 (configuration not stated) 9.76%
Cc1ccc(NC(=O)CSc2nc3ccccc3c3nc(CCn4cncc4C)nn23)cc1F 4.26%

outcome, inactive:
CC(C)(C)c1ccc(OCC(=O)N2CCC(c3nc4ccccc4s3)CC2)cc1
COc1ccc(C2C(=O)N(C3CCCCCC3)CC(=O)N2CCc2ccc(Cl)cc2)cc1OC (configuration not stated)
COC(=O)c1c(NC(=O)C(C)Oc2ccc(Cl)c(C)c2)sc(C)c1C (configuration not stated)
CCOc1ccc(CCNC(=O)c2c(C)oc3ncn(C)c(=O)c23)cc1
CC(=O)c1ccc(NC(=O)c2nc(-c3ccc(C)cc3)n3c2CCCCC3)cc1
CCCSc1nc2sc3c(c2c(=O)n1-c1cccc(Br)c1)CC(C)(C)OC3
Cc1ccccc1CSc1nc(-c2ccccc2)nc2c1Cc1c(CO)cnc(C)c1O2
Cc1cc(Br)ccc1NC(=O)Cn1cnc2sc(C)c(S(=O)(=O)N3CCN(C)CC3)c2c1=O
CC(=O)N1CCCc2cc(S(=O)(=O)N3CCC(C(=O)NCc4ccc(F)cc4)CC3)ccc21
Cc1nn2c(=O)cc(COC(=O)c3cccc(NC(=O)COc4ccccc4Cl)c3)nc2s1
O=C(COc1ccc(Cl)cc1)Nc1ccc(-c2nc3cc(Cl)ccc3o2)c(O)c1
Cc1ccc(NC(=O)c2oc3ccc(S(=O)(=O)N4CCCCC4)cc3c2C)cc1Cl
CCCN1CCN(CCCNC(=O)c2cnn(-c3ccc(C)cc3)c2-n2cccc2)CC1
CCOC(=O)C1CCCN(CC(=O)Nc2cc(C)c3c(=O)oc4ccccc4c3n2)C1 (configuration not stated)
NS(=O)(=O)c1ccc(NC(=O)C(=O)Nc2ccc3nc4n(c(=O)c3c2)CCCCC4)cc1
O=C(CC(c1cccs1)N1Cc2ccccc2C1=O)Nc1ccc(F)c(F)c1 (configuration not stated)
NC(=O)[C@H]1CC2(CC(c3cccc(NC(=O)[C@H]4CCC(=O)N4)c3)=NO2)CN1C(=O)c1ccccc1C(=O)c1ccccc1 (some centres not stated)
O=C(NCc1ccc(F)cc1)c1ccc(Cn2c(SCc3ccc(F)cc3)nc3cccnc32)cc1
COc1ccc(CNC(=O)COCc2cc(-c3cccs3)on2)cc1OC
COc1ccc(Cn2c(=O)c3oc4ccccc4c3n(CC(=O)Nc3ccc(F)cc3F)c2=O)cc1
COc1ccc2c(c1)C=C(C(=O)NCc1cc(Br)ccc1OC)CO2
